Screens (PubChem)
In the library only some 17% were active in any assay of this set; here they are far more common.
TDP1 cell CPT: growth inhibition of DT40 Tdp1-/-;hTDP1 cells with camptothecin (screen for TDP1 inhibitors) | chicken DT40 Tdp1-/-;hTDP1 cells + 20 nM CPT, ATP luminescence, 48 h | Potency, µM (top dose mostly 46.2 µM), without a hit: at the top dose activity change, negative = growth inhibition, hits mostly inhibitors | actives 12% (n = 420,000); further: on the % scale 0 is the no-effect control and ±100 the full control effect; nearly all actives have a fitted effect of over 55% in size
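Cell growth measured by CellTiter-Glo luminescence after a minimum 48 h, 37 C compound exposure with 20 nM CPT in Tdp1-knockout DT40 cells stably expressing hTDP1, seeded 400/well; qHTS titration format.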
ClpP mod: qHTS Assay for Activators of ClpP | ATP-dependent Clp protease proteolytic subunit (Bacillus subtilis (strain 168)), P80244 | purified B. subtilis ClpP, FRET peptide cleavage, 20 min | Potency, µM (series often up to 57.5 µM), for the others: at the highest dose activity change, negative = active | actives 1.9% (n = 340,000); active means well fitted falling curve with a large enough effect; inconclusive means small, poorly fitted or top-dose-only effect; inactive means no such curve, though single readings can be large or run the other way; further: the source files actives as falling curves though it sought activators and does not explain the sign; nearly all actives have a fitted effect of over 65% in size
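Buffer: 100 mM Tris/HCl pH8, 100 mM KCl, 0.05% low protease BSA, 2.5% glycerol, 0.01% Tween-20. ClpP 10 microg/mL final; 20 min RT; delta FRET normalized to ADEP and DMSO controls.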
TDP1 block: inhibitors of human tyrosyl-DNA phosphodiesterase TDP1 | Q9NUW8 | recombinant TDP1, AlphaScreen DNA substrate cleavage | Potency, µM (doses to about 130 µM), inactives show top-dose activity change, negative = inhibition, actives largely listed as inhibitors | actives 0.28% (n = 350,000) | AID 485290; further: on the % scale 0 is the no-effect control and ±100 the full control effect; nearly all actives have a fitted effect of over 40% in size
Target sequence (Q9NUW8 whole entry, looked up): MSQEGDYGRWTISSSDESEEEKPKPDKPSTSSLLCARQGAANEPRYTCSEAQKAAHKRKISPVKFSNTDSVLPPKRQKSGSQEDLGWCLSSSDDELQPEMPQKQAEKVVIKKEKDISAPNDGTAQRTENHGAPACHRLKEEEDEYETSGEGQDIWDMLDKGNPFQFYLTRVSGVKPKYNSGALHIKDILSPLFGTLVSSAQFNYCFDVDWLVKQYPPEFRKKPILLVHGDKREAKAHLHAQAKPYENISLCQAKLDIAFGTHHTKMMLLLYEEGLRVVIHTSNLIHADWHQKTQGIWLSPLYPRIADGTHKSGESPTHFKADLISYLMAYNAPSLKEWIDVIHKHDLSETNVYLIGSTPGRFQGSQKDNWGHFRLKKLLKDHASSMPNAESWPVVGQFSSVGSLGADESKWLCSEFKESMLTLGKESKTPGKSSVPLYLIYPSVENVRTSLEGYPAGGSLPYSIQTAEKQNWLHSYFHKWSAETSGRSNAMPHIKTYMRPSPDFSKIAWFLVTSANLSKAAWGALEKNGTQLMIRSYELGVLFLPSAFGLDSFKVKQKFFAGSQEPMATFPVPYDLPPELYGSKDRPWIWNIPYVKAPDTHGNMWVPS
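Here, a 5' biotin and 3' phosphotyrosine-FITC DNA oligonucleotide reports Tdp1 activity: intact substrate bridges AlphaScreen beads, while cleavage leaves a 3' phosphate and drops signal. All incubations at room temperature.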
TDP1 cell noCPT: qHTS for Inhibitors of human tyrosyl-DNA phosphodiesterase 1 (TDP1): qHTS in cells in absence of CPT. actives 15% (n = 420,000). Potency, µM (doses to about 46.2 µM), for the others: at the highest dose activity change, negative = growth inhibition, usual class: inhibitors. DT40 Tdp1-/- hTDP1 cells, no CPT, ATP luminescence, 48 h; further: on the % scale 0 is the no-effect control and ±100 the full control effect; nearly all actives have a fitted effect of over 55% in size
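Growth kinetics read by CellTiter-Glo luminescence after ≥48 hr at 37 °C. Cells: DT40 Tdp1-/- stably carrying human TDP1, 400 per well, compound exposure in the absence of CPT (DMSO vehicle).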
* = called active by the depositor; ? = inconclusive; . = no result given; [ ] = remark or other dose. Unless noted, the call rests on the fitted dose curve; in most records, active means well fitted curve in the direction sought with a large enough effect; inconclusive means small, poorly fitted or top-dose-only effect, or another doubt; inactive means no such curve, though single readings can be large; an effect the other way counts as inactive or inconclusive. Potency means the concentration at half of the fitted maximal effect.

SMILES | TDP1 cell CPT | ClpP mod | TDP1 block | TDP1 cell noCPT
Cc1ccc(NC(=O)c2oc3ccc(S(=O)(=O)N4CCCCCC4)cc3c2C)c(C)c1 | -24% | 5% | 8% | -22%
COc1ccc(CNC(=O)c2cnc(N3CCOCC3)c3ccccc23)cc1 | ? | -7% | 7% | ?
Cc1nn(CC(=O)Nc2cccnc2)c(=O)c2ccccc12 | 17% | . | 8% | -1%
CCOC(=O)C(NC(=O)c1ccccc1)(OCc1ccc(F)cc1)C(F)(F)F (centres undefined) | -27% | -13% | 3% | 18µM*
CCN(CC)S(=O)(=O)c1ccc(N2CCOCC2)c(NC(=O)CCC2CCCCC2)c1 | 21µM* | -1% | 3% | ?
CCCCc1cc(=O)oc2c(CN(C)C)c(O)ccc12 | -8% | -61% | 4% | -20%
COC1OC(CO)C(N=C(C)C)C1O (centres undefined) | 8% | -3% | . | -2%
Cc1cnc(-n2ncc(C(=O)NCCCc3ccncc3)c2C)nc1-c1ccc(F)cc1 | 10%[9.04 µM] | . | . | -13%
Cc1cc(N/N=C/c2ccc(F)cc2)nc(-n2nc(C)cc2C)n1 | 2.9µM* | . | 1% | 3.7µM*
O=C(Nc1ccc(N2CCOCC2)cc1)c1ccc2nc(-c3ccco3)c(-c3ccco3)nc2c1 | -26% | 1% | 6% | ?
CC(=O)Nc1ccccc1C(=O)N1CCN(Cc2ccccc2)CC1 | -12% | 1% | 7% | -14%
COC(=O)C(c1ccccc1Cl)N1CCc2sccc2C1 (centres undefined) | ? | . | 6% | 0%
Cc1ccc(-c2[nH]c3cc(C(=O)NCCCn4ccnc4)ccc3c(=O)c2O)cc1 | 5% | -15% | 7% | 2%
O=C(C1CCN(S(=O)(=O)c2cccc3nonc23)CC1)N1CCN(c2ccc(F)cc2)CC1 | 21µM* | -2% | 3% | 12µM*
COCCNC(=O)C1CCC(CNS(=O)(=O)c2ccc(F)cc2)CC1 (centres undefined) | -2% | -1% | . | -1%
COc1ccc(C(C(=O)NCC2CCCO2)N(Cc2cccs2)C(=O)c2snc(C(N)=O)c2N)cc1OC (centres undefined) | -28% | -21% | . | -20%
COc1ccc(C(=O)NCC(c2cccnc2)N2CCN(c3ccccc3)CC2)cc1OC (centres undefined) | ? | -4% | 5% | -21%
C/C(=N\Nc1ccccn1)c1ccc2c(c1)OCO2 | 18µM* | . | 3% | ?
COc1ccc(CNS(=O)(=O)c2ccc(-n3cccn3)cc2)cc1 | ? | -1% | 3% | ?
COc1ccc(OC)c(NC(=O)CN(c2ccc(C)cc2)S(=O)(=O)c2c(C)noc2C)c1 | ? | -5% | 0% | ?
CC(C)Oc1ccc(CCC(=O)NNC(=S)Nc2ccccc2)cc1 | -23% | . | -2% | 18µM*
CCn1ccc2c(OCC(=O)Nc3ccc(OC)cc3OC)cccc2c1=O | ? | -6% | 3% | 6.5µM*
COc1ccc(CC/C(C)=N\NC(N)=O)cc1 | 4% | 1% | 5% | -17%
O=C(NCCCN1CCN(c2ccccc2)CC1)c1nnc(Cc2c(F)cccc2Cl)o1 | 23µM* | -2% | 5% | 21µM*
CCC(C(=O)NCc1ccccc1)n1c(-c2ccc3c(c2)CCO3)nc2ccccc21 (centres undefined) | 15µM* | 4% | . | ?
SMILES | TDP1 cell CPT | ClpP mod | TDP1 block | TDP1 cell noCPT
Cc1ccc(S(=O)(=O)N2CCOC23CCN(C(=O)C(=O)NCCC(C)C)CC3)cc1 | -12% | . | 5%[0.505 µM] | -23%
Cc1cc(=O)oc2cc(OCC(=O)Nc3c(Cl)cccc3C(F)(F)F)ccc12 | ? | ? | 3% | 13µM*
Cc1cc(Br)ccc1NC(=O)C1CCCN(S(=O)(=O)c2cccc3nonc23)C1 (centres undefined) | ? | 1% | 2%[12.3 µM] | -40%
O=c1[nH]c(SCc2nc3c(cnn3-c3ccccc3)c(=O)[nH]2)nc2ccccc12 | ? | 7% | -3% | 21µM*
COC(=O)[C@]12CCCCC=C1N(Cc1cccc3ccccc13)C(=O)[C@H](CC(=O)NCCCN1CCCC1=O)C2 | ? | 0% | . | 16µM*
CS(=O)(=O)c1ccc(-c2csc(C(O)(c3ccccc3)C(F)(F)F)n2)cc1 (centres undefined) | ? | -1% | . | ?
Cc1cc(O)c(C=O)c2c1C(=O)Oc1c(CO)c(O)c3c(c1O2)C(O)OC3=O (centres undefined) | -1% | 2% | . | -8%
